Experimental data taken from PubChem BioAssay AID1345085 (National Center for Advancing Translational Sciences (NCATS), 2018).
Results filed as inconclusive are left out. A call without a number means that no potency is given here. Activity calls are given as the source filed them. Calls come from the whole dose curve; as a rule, active = well fitted cell-killing curve with a large enough effect; inconclusive = small, poorly fitted or top-dose-only effect, or effect the other way; inactive = no such curve, though single readings can be large or run the other way.

tested on: SW626; assay: Confirmatory qHTS for gynecologic anti-cancer compounds from libraries of approved drugs and bioactive compounds; conditions: gynecologic cancer cell panel viability, ATPlite luminescence, 48 h; series mostly up to 57.6 µM; note: nearly all actives have a fitted effect of over 55% in size
In short: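 Viability is measured as ATP-dependent luciferase light using ATPlite, read 15 min after reagent addition at room temperature. Compounds, in DMSO, span 57.5 uM down to 0.977 nM over 11 threefold steps for 48 h.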
Potency is the fitted concentration of half-maximal effect.

Compound	Potency
C[C@H]1CCC/C=C/C2C[C@H](O)C[C@H]2[C@H](O)/C=C/C(=O)O1 (some centres not stated)	172 nM (active)
CCNC(=O)C[C@@H]1N=C(c2ccc(Cl)cc2)c2cc(OC)ccc2-n2c(C)nnc21	inactive
C=C(C)[C@H]1Cc2c(ccc3c2O[C@@H]2COc4cc(OC)c(OC)cc4[C@@H]2C3=O)O1	inactive
CCOc1ccccc1-n1c(C(C)N2CCN(C(=O)COc3ccc(Cl)cc3)CC2)nc2ccccc2c1=O (configuration not stated)	4850 nM (active)
CCN1CCN(C(=O)Cc2ccc(Nc3ncc(F)c(Nc4ccc(C(=O)Nc5ccccc5Cl)cc4)n3)cc2)CC1	inactive
O=C(O)Cc1ccccc1	inactive
C[C@]12CC[C@H]3[C@@H](CCC4=CC(=O)CC[C@@H]43)[C@@H]1CC[C@@H]2OC(=O)CCc1ccccc1	inactive
